# Test results reported in PubChem BioAssay AID2284348 (EPA ToxCast).
# Records with an inconclusive call do not appear. Active and inactive are the calls of the source. How the source made its calls: active means hit-call score of the fitted dose curve at least 0.9, where 1 is the maximum; inconclusive means response in the unintended direction; inactive means score below 0.9.
# Tested on: Japanese medaka Peroxisome Proliferator-activated Receptor alpha (PPARa), gene 100304458
# Assay: ATG_jmPPARa_EcoTox2: Attagene TRANS-FACTORIAL EcoTox-2 HepG2 Assay for Japanese medaka Peroxisome Proliferator-activated Receptor alpha (PPARa)
# Method: ATG_EcoTox2 is a cell-based, multiplexed assay created by modifying the existing Attagene TRANS-FACTORIAL system to include a panel of nuclear receptors from some or all the following species: human (Homo sapiens), african clawed frog (Xenopus laevis), rainbow trout (Oncorhynchus mykiss), japanese medaka (Oryzias latipes), and zebrafish (Danio rerio). The ECOTOX2-FACTORIAL format uses HepG2, a human liver cell line, with measurements taken at 24 hours after chemical dosing in a 24-well plate. ATG_jmPPARa_EcoTox2 is one of 29 assay components calculated in the ATG_EcoTox2 assay. It is designed to make measurements of mRNA induction, a form of inducible reporter, as detected with fluorescence intensity signals by Reverse transcription polymerase chain reaction (RT-PCR) and Capillary electrophoresis technology.The assay endpoint ATG_jmPPARa_EcoTox2 was analyzed in the positive analysis fitting direction relative to DMSO as the negative control and baseline of activity. Using a type of inducible reporter, measures of mRNA for gain-of-signal activity can be used to understand the reporter gene at the transcription factor-level as they relate to the gene PPARa. Furthermore, this assay endpoint can be referred to as a […], because this assay has produced multiple assay endpoints where this one serves a reporter gene function. To generalize the intended target to other relatable targets, this assay endpoint is annotated to the nuclear receptor intended target family, where the subfamily is non-steroidal.
# Human liver HepG2 cells are transiently transfected with multiple reporter transcription units (MRTUs) in 6-well plates using FuGene 6 reagent (Roche; 3 ml FuGene/1 mg DNA). The MRTU constructs are regulated by a cis-regulating element (promoter). Each RTU expresses a GAL4-UAS that regulates the transcription of a nearby target reporter gene sequence. A major difference between the CIS and TRANS system is that in CIS activities of endogenous TFs are measured, whereas the TRANS assay evaluates changes in activities of exogenous, chimeric NR-Gal4 proteins. […] At the end of 24 hour incubation, total RNA was isolated using TriZol reagent (Invitrogen). The isolated RNA is then reverse-transcribed using oligo(dT) primer and Mo-MLV reverse transcriptase (Invitrogen) with DNAse I (Ambion) treatment for 30 min. The one-tenth of the produced cDNA was amplified by PCR using Taq DNA polymerase (Invitrogen) and two reporter sequence-specific primers. […] The fragments were purified using Qiaquick PCR columns (Qiagen), analyzed on an ABI 3130xL genetic analyzer (Applied Biosystems) with peak positions identified by using a set of X-rhodamine (ROX)-labeled MapMarker1000 molecular weight standards (BioVentures). […]
Structure (SMILES),AC50,outcome
O=C(O)C(F)(F)C(F)(F)C(F)(F)C(F)(F)C(F)(F)C(F)(F)C(F)(F)F,75 µM (active),–
O=S(=O)(O)C(F)(F)C(F)(F)C(F)(F)C(F)(F)C(F)(F)C(F)(F)F,–,inactive
[Cl][Sn]([c]1ccccc1)([c]1ccccc1)[c]1ccccc1,0.473 µM (active),–
CCCCOCN(C(=O)CCl)c1c(CC)cccc1CC,50 µM (active),–
